Consider 25 compounds from PubChem BioAssay (NCATS).

Assay [1] can be described thus: qHTS for Inhibitors of Plasmodium falciparum (DD2) proliferation (AID 504314).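 For activity, negative = inhibition: parasite DNA measured by SYBR Green fluorescence after red cell lysis; plate controls were DMSO vehicle for no effect and artemisinin wells for full effect.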 Note: potency is the fitted concentration of half-maximal effect. Summed up: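 Fluorescence read-out (ex 485/em 535 nm) of SYBR Green-stained parasite DNA quantifies intraerythrocytic growth. Cultures at 0.3% parasitemia and 2.5% hematocrit were treated for 72 h; data normalized to DMSO and 0.29 uM artemisinin wells.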
Assay [2] is described as follows: qHTS for Inhibitors of Plasmodium falciparum (GB4) proliferation (AID 504315). Note: nearly all actives have a fitted effect of over 50% in size. Note: potency is the fitted concentration of half-maximal effect. The essentials:
(§1)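 Erythrocytes infected with P. falciparum line (0.3% parasitemia, 2.5% hematocrit final) incubated with compounds 72 h at 37 °C, 5% CO2; SYBR Green lysis buffer added, fluorescence read next day. Normalized to 0.29 uM artemisinin and DMSO.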
For orientation: qHTS replaces the single test concentration by a dilution series.

A short description of assay [3]: qHTS for Inhibitors of Plasmodium falciparum (7G8) proliferation (AID 504316). Note: nearly all actives have a fitted effect of over 65% in size. Note: potency is the fitted concentration of half-maximal effect. The essentials: as §1
The nature of assay [4]: qHTS for Inhibitors of Plasmodium falciparum (HB3) proliferation (AID 504318). Note: nearly all actives have a fitted effect of over 60% in size. Note: potency is the fitted concentration of half-maximal effect. Summed up: as §1
Assay [5] can be described thus: qHTS for Inhibitors of Plasmodium falciparum (CP250) proliferation (AID 504320). Note: potency is the fitted concentration of half-maximal effect. Summed up: as §1
In assay [6] the target is Atrial natriuretic peptide receptor 1 (Homo sapiens) (UniProt P16066). The assay is described as follows: Natriuretic polypeptide receptor (hNpr1) antagonism - Pilot CMLD screen (AID 1347052; calls by dose curve;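 note: HEK293 cells with hNpr1 stimulated by hNppA peptide at 0.1 nM; cGMP level read as GloSensor luciferase luminescence after agonist stimulation; series mostly up to about 9.2 µM; % is set by controls: 0 for no effect and ±100 for the full control effect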).

Results filed as inconclusive are left out. Some compounds were tested as several samples or in several runs, with calls that do not always agree. Activity calls are given as the source filed them. Unless noted, calls come from the whole dose curve; as a rule, active = well fitted curve in the direction sought with a large enough effect; inconclusive = small, poorly fitted or top-dose-only effect, or another doubt; inactive = no such curve, though single readings can be large; an effect the other way counts as inactive or inconclusive.

Atrial natriuretic peptide receptor 1 (Homo sapiens), sequence (P16066 whole entry, looked up): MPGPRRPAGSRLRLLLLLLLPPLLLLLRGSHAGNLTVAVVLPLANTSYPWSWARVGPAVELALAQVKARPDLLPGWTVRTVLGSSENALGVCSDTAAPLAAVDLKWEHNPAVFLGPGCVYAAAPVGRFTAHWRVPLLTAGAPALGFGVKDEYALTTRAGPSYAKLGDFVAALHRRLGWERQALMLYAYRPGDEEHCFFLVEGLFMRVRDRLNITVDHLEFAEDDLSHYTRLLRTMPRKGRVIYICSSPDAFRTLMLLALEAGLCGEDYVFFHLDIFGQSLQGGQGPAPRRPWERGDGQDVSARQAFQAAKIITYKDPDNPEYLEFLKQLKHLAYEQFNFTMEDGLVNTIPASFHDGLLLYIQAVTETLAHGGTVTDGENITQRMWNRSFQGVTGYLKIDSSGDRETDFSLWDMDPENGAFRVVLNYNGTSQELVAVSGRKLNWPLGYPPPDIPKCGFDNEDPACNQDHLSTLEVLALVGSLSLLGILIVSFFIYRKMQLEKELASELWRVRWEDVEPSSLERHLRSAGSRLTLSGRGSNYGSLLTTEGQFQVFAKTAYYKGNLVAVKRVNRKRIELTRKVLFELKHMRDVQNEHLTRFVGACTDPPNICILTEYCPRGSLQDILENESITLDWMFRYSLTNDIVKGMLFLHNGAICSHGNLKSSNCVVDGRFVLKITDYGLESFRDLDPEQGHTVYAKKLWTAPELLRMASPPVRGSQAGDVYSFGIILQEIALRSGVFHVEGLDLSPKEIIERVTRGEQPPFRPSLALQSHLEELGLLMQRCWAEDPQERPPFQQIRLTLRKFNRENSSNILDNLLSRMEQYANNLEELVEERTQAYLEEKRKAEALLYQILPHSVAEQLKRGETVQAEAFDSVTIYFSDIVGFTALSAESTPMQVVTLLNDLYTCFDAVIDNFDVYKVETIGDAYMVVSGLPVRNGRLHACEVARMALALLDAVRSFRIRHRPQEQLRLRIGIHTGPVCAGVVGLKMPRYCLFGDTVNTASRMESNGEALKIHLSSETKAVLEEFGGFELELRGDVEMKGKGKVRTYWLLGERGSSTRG

`COc1ccc2c(c1)C(=O)[C@@H](OC(=O)NS(=O)(=O)c1ccc(F)cc1)[C@H](c1ccc(OC)c(Br)c1)O2`: the Potency entry in assay [1], in assay [2], in assay [3], in assay [4], in assay [5] and in assay [6] was “inactive” each time.
For the compound `CC(=O)OC[C@H]1O[C@H](C#Cc2ccc(F)cc2F)C=C[C@H]1OC(C)=O`, the Potency result in assay [1], in assay [2], in assay [3], in assay [4], in assay [5] and in assay [6] was “inactive” each time.
For the compound `CC(C)OC(=O)CC(NC(=O)OC(C)(C)C)c1ccccc1` (stereo not given), the Potency result in assay [1], in assay [2], in assay [3], in assay [4], in assay [5] and in assay [6] was “inactive” throughout.
Take `COC(=O)C1=C(C)N(CCC(C)O)C(=O)N(C(C)=O)C1c1ccccc1` (stereo not given): the Potency entry in assay [1], in assay [2], in assay [3], in assay [4], in assay [5] and in assay [6] was “inactive” each time.
As for `COC(=O)c1c(C(=O)OC)c2c3ccccc3cc(-c3ccccc3)n2c1C(=O)OC`, the Potency result in assay [1], in assay [2], in assay [3], in assay [4], in assay [5] and in assay [6] was “inactive” each time.
Take `C#CCCCON=C1C[C@@H](O)[C@H](O)[C@H]2[C@@H]3C(=O)N(c4ccc(F)cc4F)C(=O)[C@@H]3CC[C@H]12`: the Potency entry in assay [1], in assay [2], in assay [3], in assay [4], in assay [5] and in assay [6] was “inactive” in each case.
Turning to `COCCN1C(=O)N[C@@H](c2cccc(C(F)(F)F)c2)[C@H](C(=O)OC)[C@H]1C`, the Potency entry in assay [1], in assay [2], in assay [3], in assay [4], in assay [5] and in assay [6] was “inactive” each time.
Regarding `COC(=O)C1=C(C(=O)OC)[C@@H]2N(C)c3ccccc3[C@@]23C[C@@H](C(=O)OC)N(C(=O)c2cccs2)C3=N1`, the Potency result in assay [1], in assay [2], in assay [3], in assay [4], in assay [5] and in assay [6] was “inactive” throughout.
Turning to `FC(F)(F)c1cc(NC(=S)NC(c2ccccc2)c2ccccc2)cc(C(F)(F)F)c1`, the Potency in assay [1] was 1.34 µM (active) and inactive; in assay [2], 1.51 µM (active) and inactive; in assay [3], 536 nM (active) and inactive; in assay [4], 757 nM (active) and inactive; in assay [5], 1.2 µM (active) and inactive. Further, in assay [6], the Potency entry was “inactive”.
As to `O=C1CCCC=C1C(O)CCOCc1ccccc1` (stereo not given), the Potency entry in assay [1], in assay [2], in assay [3], in assay [4], in assay [5] and in assay [6] was “inactive” each time.
With `C=CC1=C2C=C(C3CC3)N(Cc3ccc4c(c3)OCO4)C=C2C(=O)C(C)(OC(=O)c2ccco2)C1=O` (stereo not given), in assay [1], the activity, negative = inhibition was 4.05% [at 1.12 µM] (inactive). For the same compound, the Potency entry in assay [2], in assay [3], in assay [4], in assay [5] and in assay [6] was “inactive” in each case.
Turning to `CCN1C(=O)[C@@H]2[C@H]3[C@H](O)[C@H](O)CC(=NO[C@H](C)c4cn([C@H](CO)Cc5ccccc5)nn4)[C@@H]3CC[C@H]2C1=O`, the Potency result in assay [1], in assay [2], in assay [3], in assay [4], in assay [5] and in assay [6] was “inactive” in each case.
On to `CC12C=C(C=CCCc3ccco3)C(C)(C1)C(CCc1ccco1)CC2=O` (stereo not given), for which the Potency entry in assay [1], in assay [2], in assay [3], in assay [4], in assay [5] and in assay [6] was “inactive” each time.
In the case of `CC(C)[C@@H](OCc1ccccc1)[C@H](C)C=NOC[C@@H](O)[C@H]1O[C@@H]2OC(C)(C)O[C@H]2[C@@H]1O`, the Potency entry in assay [1], in assay [2], in assay [3], in assay [4], in assay [5] and in assay [6] was “inactive” in each case.
With `CCCCCCCC#Cc1ccccc1C=NS(=O)c1ccc(C)cc1` (stereo not given), the Potency entry in assay [1], in assay [2], in assay [3], in assay [4], in assay [5] and in assay [6] was “inactive” each time.
Take `CCOC(=O)CN1C(=O)N[C@@H](c2cccc(C(F)(F)F)c2)[C@H](C(C)=O)[C@H]1C`: the Potency result in assay [1], in assay [2], in assay [3], in assay [4], in assay [5] and in assay [6] was “inactive” throughout.
Turning to `C=CCOC(=O)C(C(C)=O)[C@@H](NC(=O)OC)c1cccs1` (stereo not given in full), the Potency result in assay [1], in assay [2], in assay [3], in assay [4], in assay [5] and in assay [6] was “inactive” throughout.
On to `CC(=O)OC[C@H]1O[C@H](C#Cc2ccccc2)C=C[C@H]1O`, for which the Potency entry in assay [1], in assay [2], in assay [3], in assay [4], in assay [5] and in assay [6] was “inactive” throughout.
With `COC(=O)CC1c2ccccc2C(Cc2ccc(OC)cc2)=C(C)N1C(=O)OC` (stereo not given), the Potency result in assay [1], in assay [2], in assay [3], in assay [4], in assay [5] and in assay [6] was “inactive” each time.
Regarding `COC(=O)CCCC1=CC2=C(c3ccccc3)C(=O)C(C)(OC(=O)C3CCCC3)C(=O)C2=CN1c1ccccc1` (stereo not given), the Potency result in assay [1], in assay [2], in assay [3], in assay [4], in assay [5] and in assay [6] was “inactive” throughout.
For `CC(=O)OC[C@H]1O[C@H](CC=NO[C@@H](C)c2cc(-c3c(C)cc(C)cc3C)no2)C=C[C@@H]1OC(C)=O`, the Potency result in assay [1], in assay [2], in assay [3], in assay [4], in assay [5] and in assay [6] was “inactive” throughout.
Consider `COC(=O)C(C(=O)OC)[C@H]1c2ccccc2[C@@H]2C(=C[C@@H](C)[C@H]3C(=O)N(c4ccccc4)C(=O)[C@H]32)N1C(=O)OC`, for which the Potency entry in assay [1], in assay [2], in assay [3], in assay [4], in assay [5] and in assay [6] was “inactive” each time.
Regarding `C=C(C#Cc1ccc(OC)cc1)CCN1C=C(C(=O)OCC)C(c2ccccc2)NC1=O` (stereo not given), the Potency entry in assay [1], in assay [2], in assay [3], in assay [4], in assay [5] and in assay [6] was “inactive” each time.
Consider `COC(=O)CC=C[C@@H](C)[C@H](NC(=O)OCC(Cl)(Cl)Cl)c1ccccc1`, for which the Potency result in assay [1], in assay [2], in assay [3], in assay [4], in assay [5] and in assay [6] was “inactive” each time.
Consider `C=CC[C@@H]1C=C[C@H](ON=C[C@@H](N[S+](=O)([O-])c2ccc(C)cc2)[C@H](C)C=CCC(=O)OC)[C@H](CO)O1`, for which the Potency result in assay [1], in assay [2], in assay [3], in assay [4], in assay [5] and in assay [6] was “inactive” each time.
